Data from PubChem BioAssay AID1211 (NMMLSC, 2008).

Each compound was assayed against Estrogen receptor (Homo sapiens) (UniProt P03372) (assay: displacement of fluorescent estrogen from ERalpha – cell-based, Cos7 ERalpha-GFP, flow cytometry, primary screen (AID 1211;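 also: 0% = DMSO vehicle wells and 100% = no E2-Alexa633 signal left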)). Conditions: fluorescent ligand competition, binding inhibition, at 0.1 µM, stronger effect = higher value.
Chain of Estrogen receptor (Homo sapiens) (P03372 whole entry, looked up): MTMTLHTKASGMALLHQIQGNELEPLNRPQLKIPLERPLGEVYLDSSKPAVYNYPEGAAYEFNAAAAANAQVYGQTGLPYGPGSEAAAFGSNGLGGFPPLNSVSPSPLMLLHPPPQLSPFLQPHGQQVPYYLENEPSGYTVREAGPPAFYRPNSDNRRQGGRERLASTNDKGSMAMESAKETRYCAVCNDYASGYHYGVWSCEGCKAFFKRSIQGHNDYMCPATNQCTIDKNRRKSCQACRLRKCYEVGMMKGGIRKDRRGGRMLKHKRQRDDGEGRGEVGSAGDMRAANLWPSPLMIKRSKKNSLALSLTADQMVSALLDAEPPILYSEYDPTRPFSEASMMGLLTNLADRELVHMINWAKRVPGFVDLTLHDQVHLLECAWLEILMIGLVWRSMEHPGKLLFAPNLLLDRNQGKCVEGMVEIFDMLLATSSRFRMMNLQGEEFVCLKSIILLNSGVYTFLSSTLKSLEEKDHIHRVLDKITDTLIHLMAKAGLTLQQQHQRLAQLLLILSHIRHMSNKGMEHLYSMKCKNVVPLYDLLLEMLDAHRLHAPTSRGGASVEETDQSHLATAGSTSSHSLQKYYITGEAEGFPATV

Row | Compound | inhibition of ligand binding
1 | COc1ccc(N2Cc3cccc(C(=O)N4CCN(C(=O)c5ccco5)CC4)c3C2=O)cc1 | 38%
2 | CCN1CCc2nc(NC(=O)Cc3ccc4c(c3)OCCO4)sc2C1 | 31%
3 | O=C1CC(=O)N2N=C(c3ccc([N+](=O)[O-])cc3)SC2=N1 | 8%
4 | O=C(O)c1cc(-c2ccco2)nc2ccc(Br)cc12 | 39%
5 | O=C(CCCn1c(=S)[nH]c2ccccc2c1=O)N1CCN(c2cccc(Cl)c2)CC1 | 15%
6 | O=C(c1cc2ncc(Br)cn2n1)N1CCOCC1 | 25%
7 | Oc1ccc(C2=Nn3c(nnc3-c3ccco3)SC2)cc1O | 27%
8 | Cc1ccc(Nc2nnc(SCC(=O)NCc3ccco3)s2)cc1 | 12%
9 | COc1ccc(C2Nc3ccccc3C(=O)N2c2ccccc2)cc1Cn1cc([N+](=O)[O-])cn1 (stereo not drawn) | 12%
10 | Cc1nn(-c2ccccc2)c2sc(C(=O)c3c(N)n(C)c(=O)n(C)c3=O)cc12 | 16%
11 | O=C1NC(c2ccc(Br)cc2)Nc2sc3c(c21)CCC3 (stereo not drawn) | 69%
12 | COc1ccc(-n2c(SCC(=O)Nc3nccs3)nc3sc4c(c3c2=O)CCN(C)C4)cc1 | 24%
13 | CCCCn1c(NC(=O)CC)c(C#N)c2nc3ccccc3nc21 | 40%
14 | O=C(COC(=O)CCC(=O)c1cccs1)NCc1ccco1 | 74%
15 | O=C(O)c1ccc(NS(=O)(=O)c2ccc3c(c2)C2C=CCC2C(c2ccccc2F)N3)cc1 (stereo not drawn) | 5%
16 | CCC(=O)Oc1ccc(/C(CC)=C(\CC)c2ccc(OC(=O)CC)cc2)cc1 | 86%
17 | CCOC(=O)c1c(C)[nH]c(C)c1C(=O)CSc1nnc(-c2cc(OC)c(OC)c(OC)c2)o1 | 38%
18 | O=C(O)C1CSC(c2coc3ccccc3c2=O)N1 (stereo not drawn) | 47%
19 | Cc1ccc(C)n1-c1sccc1C(=O)O | 36%

Row | Compound | inhibition of ligand binding
20 | O=C(Nc1sc2c(c1C(=O)O)CCC2)c1ccccc1 | 61%
21 | COc1ccc(C2Nc3ccccc3C(=O)N2c2ccccc2)cc1COc1ccccn1 (stereo not drawn) | 58%
22 | O=C(Nc1ccc2c(c1)nc1n2CCSC1)c1ccco1 | 42%
23 | O=C(Cc1ccccc1)Nc1ccc2oc(-c3cccnc3)nc2c1 | 44%
24 | COc1ccc(NC(=O)C(c2ccccc2)N(C)C(=O)c2ccc(=O)[nH]c2)cc1 (stereo not drawn) | 86%
25 | CCN1CCN(Cc2c(O)c(Cl)cc3c(C)cc(=O)oc23)CC1 | 28%
26 | CC(C)(C)c1nnc2sc(SC/C(O)=C(\C#N)c3nc4ccccc4[nH]3)nn2c1=O | 8%
27 | Nc1ccc(-n2cnc3cc([N+](=O)[O-])ccc32)cc1 | 66%
28 | COc1ccc2c(c1)c1nc3ccccc3nc1n2CCCN1C(=O)c2ccccc2C1=O | 33%
29 | COc1ccc(-c2ccc(=O)[nH]n2)cc1 | 52%
30 | COc1cccc(-c2nnc(NC(=O)Cc3cccs3)s2)c1 | 20%
31 | CN(C)c1ccc(N=Cc2ccco2)cc1 | 23%
32 | Cc1[nH]c2ccc(-c3nnc(SCC(=O)c4ccccc4F)o3)cc2c1C | 4%
33 | Cc1noc(C)c1COc1ccc(C(=O)OCC(=O)N2c3ccccc3NC(=O)C2(C)C)cc1 | 16%
34 | CCOC(=O)c1ccc(NC(=O)CSc2nc(C)cc(=O)[nH]2)cc1 | 21%
35 | CC(C)CN(C(=O)COC(=O)c1cc2c(s1)CCC2)C1CCS(=O)(=O)C1 (stereo not drawn) | 21%
36 | NC(=O)c1c(NC(=O)c2cc3ccccc3o2)sc2c1CCC2 | 5%
37 | O=C(Cn1ncc2c(=O)oc3ccccc3c21)Nc1nc2ccccc2s1 | 22%
38 | O=C(COC(=O)c1ccccc1)NCc1ccco1 | 27%
